Laboratory results published in the supplement of paper PMC13094657.
± gives the standard deviation of the averaged measurements.

What was measured:
[1] = system: MDA-MB-231; assay: cell viability relative to vehicle unstimulated control (fraction); higher = more viable cells; settings: pre-treatment time: 18 h then 24 h IFNg/TNF
[2] = system: MDA-MB-231; assay: kynurenine production, fold change vs DMSO IFNg/TNF control; higher = more kynurenine produced (less inhibition); settings: pre-treatment time: 18 h then 24 h IFNg/TNF
Summary of the method: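 After trichloroacetic acid and p-dimethylaminobenzaldehyde treatment, supernatants were read at 492 nm, with 0–100 μM standards. These came from MDA-MB-231 cells (7 × 10^4/well, 96-well plates) pre-treated 18 h with natural products in 0.1% DMSO and then exposed 24 h to IFNγ (1 U/ml) and TNF (6.25 ng/ml) at 37°C. Values for kynurenine production are fold changes over same-plate cytokine-stimulated vehicle wells, averaged over duplicate plates in the first screening round.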
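Throughout, for cell viability relative to vehicle unstimulated control: viability of the cells left after supernatant collection, read with Deep Blue dye added for 4 h, as absorbance at 570 nm minus 600 nm.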

COc1c2cc3c(c1OC)CCN(C)[C@@H]3Cc1ccc(cc1)Oc1cc3c(c(OC)c1OC)CCN(C)[C@@H]3Cc1ccc(cc1)O2 [Cycleanine] (compound dose: 10 uM)
cell viability [1]: 0.118 ± 0.0024
kynurenine production [2]: 0.198 ± 0.023

C=C1C[C@@]23CC[C@H]4[C@@](C)(CCC[C@@]4(C)C(=O)O)[C@@H]2CC[C@@H]1C3 [Kaurenoic acid] (compound dose: 10 uM)
cell viability [1]: 1.006 ± 0.0069
kynurenine production [2]: 0.878 ± 0.12

COc1cc2c(=O)c3c(O)c([C@@H]4O[C@H](CO[C@@H]5OC[C@](O)(CO)[C@H]5O)[C@@H](O)[C@H](O)[C@H]4O)c(O)cc3oc2cc1O [Polygalaxanthone III] (compound dose: 10 uM)
cell viability [1]: 1 ± 0.048
kynurenine production [2]: 1.01 ± 0.037

CC(C)(O[C@@H]1O[C@H](CO)[C@@H](O)[C@H](O)[C@H]1O)[C@@H]1CC[C@](C)([C@H]2[C@@H](O)C[C@@]3(C)[C@@H]4C[C@H](O)[C@H]5C(C)(C)[C@@H](O[C@@H]6OC[C@@H](O)[C@H](O)[C@H]6O)CC[C@@]56C[C@@]46CC[C@]23C)O1 [Isoastragaloside IV] (compound dose: 10 uM)
cell viability [1]: 0.924 ± 0.083
kynurenine production [2]: 1.23 ± 0.33

C=C1C[C@@]23CC[C@H]4[C@@](C)(CCC[C@@]4(C)C(=O)O)[C@@H]2CC[C@]1(O[C@@H]1O[C@@H](CO)[C@@H](O)[C@H](O)[C@@H]1O[C@@H]1O[C@@H](CO)[C@@H](O)[C@H](O)[C@@H]1O)C3 [Steviolbioside] (compound dose: 10 uM)
cell viability [1]: 0.904 ± 0.19
kynurenine production [2]: 1.05 ± 0.44

C/C1=C/CC[C@H](C)C(=O)C[C@@H](C(C)C)C(=O)C1 [Curdione] (compound dose: 10 uM)
cell viability [1]: 0.926 ± 0.015
kynurenine production [2]: 1.02 ± 0.059

C[C@H]1O[C@@H](O[C@H]2[C@@H](O)C[C@H](O[C@H]3[C@@H](O)C[C@H](O[C@H]4CC[C@@]5(C)[C@H](CC[C@@H]6[C@@H]5CC[C@]5(C)[C@@H](C7=CC(=O)OC7)CC[C@]65O)C4)O[C@@H]3C)O[C@@H]2C)C[C@H](O)[C@@H]1O [Digitoxin] (compound dose: 10 uM)
cell viability [1]: 0.997 ± 0.019
kynurenine production [2]: 0.967 ± 0.023

C/C1=C\C(=O)c2c(C)coc2C/C(C)=C/CC1 [Furanodienone] (compound dose: 10 uM)
cell viability [1]: 0.949 ± 0.065
kynurenine production [2]: 0.759 ± 0.13

CC(C)=CCC[C@](C)(O[C@@H]1O[C@H](CO[C@@H]2O[C@H](CO)[C@@H](O)[C@H](O)[C@H]2O)[C@@H](O)[C@H](O)[C@H]1O)[C@H]1CC[C@]2(C)[C@@H]1[C@H](O)C[C@@H]1[C@@]3(C)CC[C@H](O[C@@H]4O[C@H](CO)[C@@H](O)[C@H](O)[C@H]4O[C@@H]4O[C@H](CO)[C@@H](O)[C@H](O)[C@H]4O[C@@H]4OC[C@@H](O)[C@H](O)[C@H]4O)C(C)(C)[C@@H]3CC[C@]12C [Notoginsenoside Fa] (compound dose: 10 uM)
cell viability [1]: 1.21 ± 0.15
kynurenine production [2]: 1.06 ± 0.13

CC(C)(O)[C@H]1CC[C@@](C)([C@H]2[C@@H](O)C[C@@]3(C)[C@@H]4C[C@H](O)[C@H]5C(C)(C)[C@@H](O)CC[C@@]56C[C@@]46CC[C@]23C)O1 [Cyclogalegenin] (compound dose: 10 uM)
cell viability [1]: 0.999 ± 0.043
kynurenine production [2]: 0.854 ± 0.064

CC12CCC(C1)C(C)(C)C2=O (single isomer, unassigned; (-)) [(-)-Fenchone] (compound dose: 10 uM)
cell viability [1]: 1.121 ± 0.0077
kynurenine production [2]: 0.955 ± 0.13

C[C@H]1[C@H](C)CC[C@]2(C(=O)O)CC[C@]3(C)C(=CC[C@@H]4[C@@]5(C)C[C@@H](O)[C@H](O)[C@@](C)(CO)[C@@H]5CC[C@]43C)[C@H]12 [Asiatic acid] (compound dose: 10 uM)
cell viability [1]: 1.01 ± 0.018
kynurenine production [2]: 0.85 ± 0.16

O=c1cc(-c2ccc(O)cc2)oc2cc(O)cc(O)c12 [Apigenin] (compound dose: 10 uM)
cell viability [1]: 0.96 ± 0.053
kynurenine production [2]: 0.806 ± 0.026

C=C1C(=O)O[C@@H]2/C=C(\C)CC/C=C(\C)CC[C@@H]12 [Costunolide] (compound dose: 10 uM)
cell viability [1]: 1.03 ± 0.059
kynurenine production [2]: 0.474 ± 0.063

C=C1[C@H](OC(=O)C(C)C)[C@@H](O)[C@@H](OC(=O)c2cccnc2)C(C)(C)/C=C/[C@H](C)[C@H](OC(C)=O)[C@@]2(O)C[C@@](C)(OC(C)=O)[C@H](OC(=O)c3ccccc3)[C@@H]2[C@H]1OC(C)=O [Jatrophane 3] (compound dose: 10 uM)
cell viability [1]: 1.04 ± 0.056
kynurenine production [2]: 0.82 ± 0.18

C=C1C(=O)O[C@H]2C[C@@H](C)[C@@H]3[C@@H](OC(C)=O)C[C@H](O)[C@@]3(C)[C@@H](OC(C)=O)[C@H]12 [Britannin] (compound dose: 10 uM)
cell viability [1]: 1.01 ± 0.043
kynurenine production [2]: 0.268 ± 0.075

Cc1ccc(C(C)C)cc1O [Carvacrol] (compound dose: 10 uM)
cell viability [1]: 1.06 ± 0.036
kynurenine production [2]: 0.855 ± 0.035

CC(C)C12CCC(C)(CC1)O2 [1,4-Cineole] (compound dose: 10 uM)
cell viability [1]: 0.907 ± 0.026
kynurenine production [2]: 0.863 ± 0.11

C=C(C)[C@@H]1CCC2=CC(=O)C[C@@H](C)[C@]2(C)C1 [Nootkatone] (compound dose: 10 uM)
cell viability [1]: 0.9333 ± 0.0022
kynurenine production [2]: 0.932 ± 0.073

CC(=O)OC1COC(OC2CCC34CC35CCC3(C)C(C6(C)CCC(C(C)(C)O)O6)C(O)CC3(C)C5CC(OC3OC(CO)C(O)C(O)C3O)C4C2(C)C)C(OC(C)=O)C1O (stereo not drawn) [Isoastragaloside I] (compound dose: 10 uM)
cell viability [1]: 0.983 ± 0.0057
kynurenine production [2]: 0.925 ± 0.059

CC1=CC(=O)[C@@H]2C[C@H]1C2(C)C [Verbenone] (compound dose: 10 uM)
cell viability [1]: 1.128 ± 0.0013
kynurenine production [2]: 1.25 ± 0.13

O=C(OCC1=C[C@@H](O)[C@@H]2C=CO[C@@H](O[C@@H]3O[C@H](CO)[C@@H](O)[C@H](O)[C@H]3O)[C@H]12)c1ccc(O)cc1 [Agnuside] (compound dose: 10 uM)
cell viability [1]: 1.08 ± 0.039
kynurenine production [2]: 0.864 ± 0.17

C=C(C)[C@@H]1CC=C(CO)CC1 [Perillyl alcohol] (compound dose: 10 uM)
cell viability [1]: 1.036 ± 0.0039
kynurenine production [2]: 0.905 ± 0.13

C[C@@H]1O[C@@H](O[C@H]2[C@H](OC(=O)[C@]34CCC(C)(C)C[C@H]3C3=CC[C@@H]5[C@@]6(C)C[C@H](O)[C@H](O[C@@H]7O[C@H](CO)[C@@H](O)[C@H](O)[C@H]7O)C(CO)(CO)[C@@H]6CC[C@@]5(C)[C@]3(C)C[C@H]4O)OC[C@H](O)[C@@H]2O)[C@H](O)[C@H](O)[C@H]1O[C@@H]1OC[C@@H](O)[C@H](O[C@@H]2OC[C@](O)(CO)[C@H]2O)[C@H]1O [Platycodin D] (compound dose: 10 uM)
cell viability [1]: 0.609 ± 0.21
kynurenine production [2]: 0.354 ± 0.065

C[C@@H]1O[C@@H](O[C@H]2[C@H](O[C@H]3CC[C@@]4(C)[C@@H](CC[C@]5(C)[C@@H]4CC=C4[C@@H]6CC(C)(C)CC[C@]6(C(=O)O)CC[C@]45C)[C@]3(C)CO)OC[C@H](O[C@@H]3O[C@H](CO)[C@@H](O)[C@H](O)[C@H]3O)[C@@H]2O)[C@H](O)[C@H](O)[C@H]1O [Pulsatilla saponin D] (compound dose: 10 uM)
cell viability [1]: 0.145 ± 0.0044
kynurenine production [2]: 0.141 ± 0.07

C=C[C@H]1[C@H](O[C@@H]2O[C@H](CO)[C@@H](O)[C@H](O)[C@H]2O)OC=C2C(=O)OCC[C@]21O [Swertiamarin] (compound dose: 10 uM)
cell viability [1]: 0.9564 ± 0.0069
kynurenine production [2]: 0.912 ± 0.14

C=C1C(=O)O[C@H]2[C@H]1CCC(C)=C1CC[C@@](C)(O)[C@@H]12 [Micheliolide] (compound dose: 10 uM)
cell viability [1]: 0.904 ± 0.063
kynurenine production [2]: 0.591 ± 0.11

CC(C)=CCCC(C)CCO (stereo not drawn) [Citronellol] (compound dose: 10 uM)
cell viability [1]: 1.03 ± 0.057
kynurenine production [2]: 0.845 ± 0.25

CC1(C)CC[C@]2(C)CC[C@]3(C)C(=CC[C@@H]4[C@@]5(C)CC[C@@H](O)[C@](C)(C(=O)O)[C@@H]5CC[C@]43C)[C@@H]2C1 [alpha-Boswellic acid] (compound dose: 10 uM)
cell viability [1]: 0.953 ± 0.011
kynurenine production [2]: 0.911 ± 0.028

C[C@@H]1O[C@@H](O[C@H]2[C@H](O[C@H]3CC[C@@]4(C)[C@@H](CC[C@]5(C)[C@@H]4CC=C4[C@@H]6CC(C)(C)CC[C@]6(C(=O)O)CC[C@]45C)[C@]3(C)CO)OC[C@H](O)[C@@H]2O)[C@H](O)[C@H](O)[C@H]1O [alpha-Hederin] (compound dose: 10 uM)
cell viability [1]: 0.932 ± 0.067
kynurenine production [2]: 0.875 ± 0.14

C[C@@H]1CC[C@H]2[C@@H](C)C(=O)O[C@@H]3O[C@@]4(C)CC[C@@H]1[C@]32O4 [Deoxyartemisinin] (compound dose: 10 uM)
cell viability [1]: 1.28 ± 0.3
kynurenine production [2]: 0.8521 ± 0.0034

CC(C)=CCC[C@](C)(O[C@@H]1O[C@H](CO[C@@H]2O[C@@H](CO)[C@H](O)[C@H]2O)[C@@H](O)[C@H](O)[C@H]1O)[C@H]1CC[C@]2(C)[C@@H]1[C@H](O)C[C@@H]1[C@@]3(C)CC[C@H](O[C@@H]4O[C@H](CO)[C@@H](O)[C@H](O)[C@H]4O[C@@H]4O[C@H](CO)[C@@H](O)[C@H](O)[C@H]4O)C(C)(C)[C@@H]3CC[C@]12C [Ginsenoside Rc] (compound dose: 10 uM)
cell viability [1]: 0.9496 ± 0.0049
kynurenine production [2]: 0.744 ± 0.044

CC(C)(O)[C@H]1CC[C@@](C)([C@H]2CC[C@]3(C)[C@@H]2[C@H](O)C[C@@H]2[C@@]4(C)CC[C@H](O)C(C)(C)[C@@H]4[C@@H](O[C@@H]4O[C@H](CO)[C@@H](O)[C@H](O)[C@H]4O)C[C@]23C)O1 [Pseudoginsenoside RT5] (compound dose: 10 uM)
cell viability [1]: 0.987 ± 0.016
kynurenine production [2]: 0.865 ± 0.21

CC(C)=CCC[C@@](C)(O)[C@H]1CC[C@]2(C)[C@@H]1[C@H](O)C[C@@H]1[C@@]3(C)C[C@@H](O)[C@H](O[C@@H]4O[C@H](CO)[C@@H](O)[C@H](O)[C@H]4O[C@@H]4O[C@H](CO)[C@@H](O)[C@H](O)[C@H]4O)C(C)(C)[C@@H]3CC[C@]12C [Gypenoside LI] (compound dose: 10 uM)
cell viability [1]: 0.936 ± 0.084
kynurenine production [2]: 0.724 ± 0.1
